Reference: PubChem BioAssay (NCATS)
Results filed as inconclusive are left out. Values without a mark were called inactive. The source made the active and inactive calls. Calls come from the whole dose curve; as a rule, active = well fitted activation curve with a large enough effect; inconclusive = small, poorly fitted or top-dose-only effect; inactive = no such curve, though single readings can be large or run the other way.

The compounds below were run against Arylsulfatase A (Homo sapiens) (UniProt P15289) (assay: qHTS screen for enhancers of Arylsulfatase A (ASA1): LOPAC Validation Assay (AID 720538; for activity change, positive = activation: 0% is about no effect)). Conditions: ASA enzyme activity, LOPAC qHTS enhancer assay; series mostly up to 57.5 µM; activity change, positive = activation: at the top concentration.
Description: Lysosomal storage diseases (LSDs) are caused by genetic mutations in genes encoding proteins important for normal lysosomal function. In affected patients, symptoms are usually not manifested unless the mutations result in more than 90% reduction of enzymatic activity of a specific lysosomal enzyme. […] Small molecules could function as enzyme enhancement agents by binding to and stabilizing mutant misfolded proteins in the endoplasmic reticulum (ER), allowing them to evade the ER associated degradation (ERAD), and eventually reach the lysosome. Moreover, small molecules is hypothesized to be able to enhance the residual activity of deficient lysosomal enzyme by either interacting directly with the mutant enzyme or indirectly by acting in different cellular pathways; resulting to increased levels of the mutant and partially functional protein in the lysosomal compartment.
A cell based assay in 1536 well plate format was developed to evaluate activity of the lysosomal sulfatase ASA1 enzyme. ASA1 is deficient in metachromatic leukodystrophy (MLD), an LSD characterized by progressive neurodegeneration for which specific treatment is not available. Compounds that are active may therefore have some therapeutic application for this disease. This assay was used to validate the ASA1 qHTS using the Sigma LOPAC library. In this assay increase in signal = enhanced ASA1 activity. Activation is the desired outcome for this assay.
NIH Chemical Genomics Center [NCGC]
NIH Molecular Libraries Probe Centers Network [MLPCN]
Assay Submitter (PI): Gustavo Maegawa, Johns Hopkins University School of Medicine
[2] Gieselmann V, et al. Acta Paediatr Suppl. 2008; 97: 15-21
Four microliter (~8,000 cells/well) of SV40-transformed skin fibroblasts from an MLD patient (ASA-I179S) were seeded into a 1,536 solid white plate. Cells were left to adhere for 6 hrs, followed by addition of 23 nL of compounds. Cells were incubated with compounds for 48h at 37 degree C and 5% CO2. Four microliter of 1 mM pNCS substrate/lysis buffer (0.5mM pNCS final concentration) was added and incubated for 14h at room temperature. To stop the reaction, […] of 5 N of NaOH (1N NaOH final concentration) was then added and fluorescence was measured using the ViewLux plate reader (Ex=525 nm; Em=598 nm).
Potency is the fitted concentration of half-maximal effect.

Chain of Arylsulfatase A (Homo sapiens) (P15289 whole entry, looked up): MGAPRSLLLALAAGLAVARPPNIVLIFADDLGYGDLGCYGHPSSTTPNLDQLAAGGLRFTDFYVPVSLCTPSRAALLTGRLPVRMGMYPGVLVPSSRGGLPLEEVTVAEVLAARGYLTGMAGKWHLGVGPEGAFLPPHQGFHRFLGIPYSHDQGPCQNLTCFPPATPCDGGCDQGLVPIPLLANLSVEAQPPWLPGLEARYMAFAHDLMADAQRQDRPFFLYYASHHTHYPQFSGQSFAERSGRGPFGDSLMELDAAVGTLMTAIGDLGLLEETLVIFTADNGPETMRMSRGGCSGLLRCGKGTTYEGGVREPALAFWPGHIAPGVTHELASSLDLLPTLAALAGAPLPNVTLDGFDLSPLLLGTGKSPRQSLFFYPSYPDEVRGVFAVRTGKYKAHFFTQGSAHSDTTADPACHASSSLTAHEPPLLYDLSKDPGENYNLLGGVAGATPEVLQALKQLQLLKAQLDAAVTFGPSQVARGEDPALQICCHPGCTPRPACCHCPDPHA

Compound	activity change, positive = activation [%]	outcome	Potency
COC[C@H]1OC(=O)c2coc3c2[C@@]1(C)C1=C(C3=O)C2CCC(=O)[C@@]2(C)C[C@H]1OC(C)=O (some centres undefined)	-42.1		
O=c1[nH]c2ccccc2n1CCCN1CCC(n2c(=O)[nH]c3cc(Cl)ccc32)CC1	-24.5		
CC(CCc1ccccc1)NC(C)C(O)c1ccc(O)cc1 (centres undefined)		inactive	
O=NN(CCCl)C(=O)NCCCl	-39.4		
CC(C)=CCOc1c2occc2cc2ccc(=O)oc12		inactive	
NN=C(N)N			inactive
O=C1NCN(c2ccccc2)C12CCN(CC1COc3ccccc3O1)CC2 (centres undefined)			3.01 µM (active)
C[C@]12CC[C@@H]3c4ccc(O)cc4C[C@@H](CCCCCCCCCS(=O)CCCC(F)(F)C(F)(F)F)[C@H]3[C@@H]1CC[C@@H]2O (some centres undefined)		inactive; inhibitor; fitted 4.7755 uM	
N#CC(C#N)=Cc1ccc(O)c(O)c1		inactive	
COc1ccccc1N1CCNCC1	-15.6		
C[C@]12CCC(=O)C(O)=C1CC[C@@H]1[C@@H]2CC[C@]2(C)C(=O)CC[C@@H]12	-0.284		
c1ccc(C2CC2)c(OCC2=NCCN2)c1	-15.7		
CN1C[C@H](CNC(=O)OCc2ccccc2)C[C@@H]2c3cccc4c3c(cn4C)C[C@H]21	-7.9		
CC(=O)[C@H]1CC[C@H]2[C@@H]3CC[C@H]4C[C@H](O)CC[C@]4(C)[C@H]3C(=O)C[C@]12C	7.36		
CNCCC(Oc1ccc(C(F)(F)F)cc1)c1ccccc1 (centres undefined)	-13.7		
Nc1ccncc1	2.54		
c1ccc2c(c1)OCC(C1=NCCN1)O2 (centres undefined)		inactive	

Compound	activity change, positive = activation [%]	outcome	Potency
C[C@@H]1O[C@@H](O[C@H]2C[C@@H](O)[C@]3(CO)[C@H]4[C@H](O)C[C@]5(C)[C@@H](C6=CC(=O)OC6)CC[C@]5(O)[C@@H]4CC[C@]3(O)C2)[C@H](O)[C@H](O)[C@H]1O	9.24		
CC[C@@H](CO)NC(=O)[C@@H]1C=C2c3cccc4[nH]cc(c34)C[C@H]2N(C)C1	-87.2		
COc1ccc(Cc2nccc3cc(OC)c(OC)cc23)cc1OC	20.9		
C=C(C)[C@H]1Cc2c(ccc3c2O[C@@H]2COc4cc(OC)c(OC)cc4[C@@H]2C3=O)O1	7.35		
Cc1cc2c(C(C)C)c(O)c(O)c(C=O)c2c(O)c1-c1c(C)cc2c(C(C)C)c(O)c(O)c(C=O)c2c1O			19 µM (active)
CC[C@@H](CO)NC(=O)[C@@H]1C=C2c3cccc4c3c(cn4C)C[C@H]2N(C)C1	-425		
Cc1ccc(S(=O)(=O)N[C@@H](CCCCN)C(=O)CCl)cc1			3.01 µM (active)
Cc1cccc(C)c1NC(=O)CN1CCCC1=O	11.3		
NCC(CC(=O)O)c1ccc(Cl)cc1 (centres undefined)	-17.6		
CCC1(C2=NCCN2)Cc2ccccc2O1 (centres undefined)		inactive	
NCC1(CC(=O)O)CCCCC1	5.87		
O=c1[nH]c2ccccc2n1C1CCN(CCCC(c2ccc(F)cc2)c2ccc(F)cc2)CC1	-11.1		
NCC(O)c1ccc(O)cc1 (centres undefined)	-32.9		
CNCC(O)c1ccc(O)cc1 (centres undefined)	-29.5		
CCCC(C)(COC(N)=O)COC(=O)NC(C)C (centres undefined)		inactive	
CCCN1CCC[C@@H]2Cc3[nH]ncc3C[C@H]21	14.3		
CCCN1CCC[C@@H]2Cc3nc(N)ncc3C[C@H]21		inactive	
